From PubChem BioAssay (NCATS)
Records with an inconclusive call do not appear. Where a call stands in place of a potency, no number is given. Calls of active or inactive are those of the source. The call rests on the fitted dose curve; in most records, active means well fitted curve in the direction sought with a large enough effect; inconclusive means small, poorly fitted or top-dose-only effect, or another doubt; inactive means no such curve, though single readings can be large; an effect the other way counts as inactive or inconclusive.

Columns and labels:
[1] = test system: WaGa; test: qHTS assay to identify novel small-molecules to repurpose for Merkel cell carcinoma treatment (AID 1296009); details: MCC and control cell lines, CellTiter-Glo viability, 72 h; series mostly up to 46 µM; further: nearly all actives have a fitted effect of over 60% in size; further: potency means the concentration at half of the fitted maximal effect
Procedure, shortened: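 Cells exposed to NPC (8-point) and MIPE (11-point) compound dilutions for 72 hr at 37 degree celsius; viability read by CellTiter-Glo luminescence, normalized to no-cell and DMSO in-plate controls.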

[2] = test system: C33A; test: Primary qHTS to identify gynecologic anti-cancer compounds using libraries of approved drugs and bioactive compounds (AID 1345084); details: Gynecologic cancer cell panel viability, ATPlite luminescence, 48 h; series mostly up to 57.5 µM; further: nearly all actives have a fitted effect of over 55% in size; further: potency means the concentration at half of the fitted maximal effect
Procedure, shortened: (§1)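 Five-point cytotoxicity, 48 h drug exposure at 37 C, 5% CO2, on cells seeded 16 h beforehand. ATP content read by ATPlite luminescence.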

[3] = test system: CASKI; test: as above; details: Gynecologic cancer cell panel viability, ATPlite luminescence, 48 h; series mostly up to 57.5 µM
Procedure, shortened: as §1

[4] = test system: Es-2; test: as above; details: Gynecologic cancer cell panel viability, ATPlite luminescence, 48 h; series mostly up to 57.5 µM
Procedure, shortened: as §1

[5] = test system: HeLa; test: as above; details: Gynecologic cancer cell panel viability, ATPlite luminescence, 48 h; series mostly up to 57.5 µM
Procedure, shortened: as §1

[6] = test system: Hek293T; test: as above; details: Gynecologic cancer cell panel viability, ATPlite luminescence, 48 h, control line for the selectivity index; series mostly up to 57.5 µM
Procedure, shortened: as §1

[7] = test system: JEG-3; test: as above; details: Gynecologic cancer cell panel viability, ATPlite luminescence, 48 h; series mostly up to 57.5 µM
Procedure, shortened: as §1

[8] = test system: OV90; test: as above; details: Gynecologic cancer cell panel viability, ATPlite luminescence, 48 h; series mostly up to 57.5 µM
Procedure, shortened: as §1

[9] = test system: PA-1; test: as above; details: Gynecologic cancer cell panel viability, ATPlite luminescence, 48 h; series mostly up to 57.5 µM
Procedure, shortened: as §1

[10] = test system: SKOV3; test: as above; details: Gynecologic cancer cell panel viability, ATPlite luminescence, 48 h; series mostly up to 57.5 µM
Procedure, shortened: as §1

[11] = test system: Tov-21-G; test: as above; details: Gynecologic cancer cell panel viability, ATPlite luminescence, 48 h; series mostly up to 57.5 µM
Procedure, shortened: as §1

[12] = test system: Tov112D; test: as above; details: Gynecologic cancer cell panel viability, ATPlite luminescence, 48 h; series mostly up to 57.5 µM
Procedure, shortened: as §1

[13] = test system: astro; test: Drug repurposing screens with cells derived from glioblastoma tumor samples (AID 1345199); details: viability, ATP luminescence, 48 h; series mostly up to 45.9 µM; further: nearly all actives have a fitted effect of over 40% in size
Procedure, shortened: (§2)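 Four patient lines of CD133+ GBM neurospheres were screened at several concentrations; hits were retested in those lines plus three slower-growing GBM lines, using 48-hour treatment and ATP-based viability.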

[14] = as above; details: GBM patient neurospheres viability, ATP luminescence, 48 h; Potency: tumour line A; series mostly up to 46.1 µM
Procedure, shortened: as §2

[15] = qHTS assay to identify inhibitors of the type 1 interferon - major histocompatibility complex class I in skeletal muscle: Counter screen cell viability and HiBit confirmation (AID 1347412); details: iHSKM muscle cells + IFN-b, HiBiT or CellTiter-Glo, 24 h; Potency: HiBiT; Viability, at 45.9 µM (top of the series); further: nearly all actives have a fitted effect of over 60% in size; further: potency means the concentration at half of the fitted maximal effect
Procedure, shortened: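 Duplicate plates, pinned identically: one read for HiBiT-tagged endogenous HLA-B luminescence, the other for ATP-content viability via CellTiter Glo. Cells were genome-engineered human myoblasts given 4 ng/ml IFN-b; compounds 12-pt, 1:3 from 46 uM final; 24 hr exposure.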

SMILES | Potency [1] | Potency [2] | Potency [3] | Potency [4] | Potency [5] | Potency [6] | Potency [7] | Potency [8] | Potency [9] | Potency [10] | Potency [11] | Potency [12] | Potency [13] | Potency [14] | Potency [15]
Nc1ccn(C2CO[C@H](CO)O2)c(=O)n1 (stereo partly drawn) | inactive | inactive | inactive | inactive | inactive | inactive | inactive | inactive | inactive | inactive | inactive | inactive | inactive | – | –
CCCCCCCCCCCCCCCC(=O)OC[C@@H](NC(=O)C(Cl)Cl)[C@H](O)c1ccc([N+](=O)[O-])cc1 | inactive | – | – | – | – | – | – | – | – | – | – | – | inactive | inactive | –
CCN(CC)Cc1ccc2cc(COC(=O)Nc3ccc(C(=O)NO)cc3)ccc2c1 | 0.526 µM (active) | 3.55 µM (active) | 6.31 µM (active) | 6.31 µM (active) | 6.31 µM (active) | 10 µM (active) | 3.55 µM (active) | 1 µM (active) | 1.78 µM (active) | – | 7.94 µM (active) | 7.08 µM (active) | – | – | –
CCCCOc1ccc(C(=O)Nc2ccc(F)cc2F)cc1 | inactive | inactive | inactive | inactive | inactive | – | inactive | inactive | inactive | – | inactive | inactive | – | – | –
Cc1cnc(Nc2ccc(CN3CCOCC3)cc2)nc1Nc1cccc(S(=O)(=O)NC(C)(C)C)c1 | 10.5 µM (active) | – | 8.91 µM (active) | – | 1 µM (active) | – | 17.8 µM (active) | 22.4 µM (active) | 1.58 µM (active) | 7.08 µM (active) | 2.24 µM (active) | 5.01 µM (active) | – | – | 8.83 µM (active)
Cc1ccccc1C(=O)Nc1ccc(C(=O)N2CCCC(O)c3cc(Cl)ccc32)c(C)c1 (stereo not drawn) | inactive | inactive | inactive | inactive | inactive | inactive | inactive | – | inactive | inactive | inactive | inactive | inactive | – | –
COc1cc(CCc2cc(NC(=O)c3ccc(N4C[C@@H](C)N[C@@H](C)C4)cc3)n[nH]2)cc(OC)c1 | inactive | – | – | – | 25.1 µM (active) | inactive | inactive | – | 20 µM (active) | – | – | – | – | – | inactive
C=CC(=O)Nc1ccc2ncnc(Nc3ccc(OCc4cccc(F)c4)c(Cl)c3)c2c1 | 0.0332 µM (active) | – | 14.1 µM (active) | inactive | inactive | – | inactive | inactive | inactive | inactive | 10 µM (active) | – | – | – | –
Cc1onc(-c2ccccc2)c1C(=O)N[C@@H]1C(=O)N2[C@@H](C(=O)O)C(C)(C)S[C@@H]12 | inactive | – | – | – | – | – | – | – | – | – | – | – | inactive | inactive | –
CC(C)C[C@H](NC(=O)[C@@H](NC(=O)c1cccc(-c2ccccc2)n1)[C@@H](C)O)B(O)O | 0.0833 µM (active) | – | 0.112 µM (active) | 0.251 µM (active) | 0.631 µM (active) | 0.316 µM (active) | – | 0.316 µM (active) | – | – | 0.112 µM (active) | – | – | – | 0.0557 µM (active)
CC(C)c1cc(C(C)C)c(CC(=O)NS(=O)(=O)Oc2c(C(C)C)cccc2C(C)C)c(C(C)C)c1 | inactive | inactive | inactive | inactive | – | – | inactive | inactive | – | inactive | inactive | inactive | – | – | inactive
C[C@@H](Cc1cc2c(c(C(N)=O)c1)N(CCCO)CC2)NCCOc1ccccc1OCC(F)(F)F | inactive | – | – | – | – | – | inactive | – | 31.6 µM (active) | – | – | – | – | – | –
